The target of assay [1] is Acetylcholinesterase (Homo sapiens) (UniProt P22303). The experiment in a line: Acetylcholinesterase (AChE) small molecule antagonists: fluorescence cell-based qHTS assay (AID 1347398; calls by dose curve; note: nearly all actives have a fitted effect of over 50% in size). To be noted: Potency: AChE activity. The method, boiled down:
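SH-SY5Y, 2,000 cells/well, attached overnight; cmpd 30 min 37 C; acetylthiocholine/Thiolite Green cocktail 40 min RT; fluorescence Ex/Em 490/520 nm.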
For orientation: qHTS replaces the single test concentration by a dilution series.

Assay [2] shares this target. The experiment in a line: Acetylcholinesterase (AChE) small molecule antagonists: enzyme-based qHTS assay with human liver microsomes (AID 1347399; calls by dose curve; note: nearly all actives have a fitted effect of over 60% in size). Particulars: Potency: qHTS inhibition. The method in brief: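 Recombinant human AChE (50 mU/mL in the enzyme mix) and human liver microsomes (0.25 mg/mL final) were preincubated with compound and NADPH (0.25 mg/mL final) for 30 min at 37 C. Acetylthiocholine/DTNB was then added; thiocholine was read colorimetrically after 10 min at room temperature.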

The target in assay [3] is Cytochrome P450 2C19 (Homo sapiens) (UniProt P33261). As to the kind of experiment: Cytochrome P450 Family 2 Subfamily C Member 19 (CYP2C19) small molecule antagonists: luciferase reporter qHTS assay (AID 1671197). Note: nearly all actives have a fitted effect of over 65% in size. The method, boiled down:
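Enzyme-substrate mix with proluciferin substrate (P450-Glo CYP2C19 system) preincubated with compounds 10 min at room temperature; NADPH regeneration solution added, 37C for 1 h; detection reagent stops reaction, luminescence read after 20 min. Ketoconazole positive control.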
In general terms: Reporter assays use an easily measured gene product as a stand-in for the process of interest.

Assay [4] has as its target Cytochrome P450 2C9 (Homo sapiens) (UniProt P11712). The experiment in a line: Cytochrome P450 Family 2 Subfamily C Member 9 (CYP2C9) small molecule antagonists: luciferase reporter qHTS assay (AID 1671198). Note: nearly all actives have a fitted effect of over 50% in size. The method, boiled down:
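P450-Glo proluciferin substrate with CYP2C9 enzyme; 10 min RT preincubation, then NADPH regeneration 1 h at 37C; luciferin detection reagent 20 min RT, luminescence in relative luminescence units.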

The target of assay [5] is Cytochrome P450 3A4 (Homo sapiens) (UniProt P08684). The experiment in a line: Cytochrome P450 Family 3 Subfamily A Member 4 (CYP3A4) small molecule antagonists: luciferase reporter qHTS assay (AID 1671201). Note: nearly all actives have a fitted effect of over 50% in size. The method in brief: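 P450-Glo CYP3A4 luminescent assay: compounds preincubated 10 min at room temperature with enzyme and proluciferin substrate, NADPH regeneration added, 1 h room-temperature reaction, stopped with luciferin detection reagent; luminescence read after 20 min. Ketoconazole positive control.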

The target of assay [6] is Cytochrome P450 1A2 (Homo sapiens) (UniProt P05177). As to the kind of experiment: Cytochrome P450 Family 1 Subfamily A Member 2 (CYP1A2) small molecule antagonists: luciferase reporter qHTS assay (AID 1671199). Note: nearly all actives have a fitted effect of over 50% in size. The method, boiled down:
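Steps: enzyme-substrate mix dispensed; test compounds and furafylline control pinned in; 10 min room temperature; NADPH regeneration solution added, 1 h; reaction stopped with luciferin detection reagent; luminescence read after 20 min.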

For assay [7], the target named is Voltage-gated inwardly rectifying potassium channel KCNH2 (Homo sapiens) (UniProt Q12809). The experiment in a line: Human Ether-a-go-go-Related Gene (hERG) channel small molecule antagonists: fluorescence cell-based qHTS assay (AID 1671200). Note: nearly all actives have a fitted effect of over 50% in size. The method in brief:
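hERG-U2OS cells plated overnight at 37 C, loaded with FluxOR II dye 1 h at RT in dark; after 10 min, thallium stimulus added. Fluorescence (480/540 nm) read kinetically for 2 min at 1 s intervals.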

Unmarked numbers belong to inactive results. Inconclusive results are not listed. Calls of active or inactive are those of the source. Unless noted, calls come from the whole dose curve; as a rule, active = well fitted curve in the direction sought with a large enough effect in the repeat runs; inconclusive = weak or mixed curves; inactive = no such curve, though single readings can be large; an effect the other way counts as inactive or inconclusive.
Potency is the fitted concentration of half-maximal effect.

Sequence of Voltage-gated inwardly rectifying potassium channel KCNH2 (Homo sapiens) (Q12809 whole entry, looked up): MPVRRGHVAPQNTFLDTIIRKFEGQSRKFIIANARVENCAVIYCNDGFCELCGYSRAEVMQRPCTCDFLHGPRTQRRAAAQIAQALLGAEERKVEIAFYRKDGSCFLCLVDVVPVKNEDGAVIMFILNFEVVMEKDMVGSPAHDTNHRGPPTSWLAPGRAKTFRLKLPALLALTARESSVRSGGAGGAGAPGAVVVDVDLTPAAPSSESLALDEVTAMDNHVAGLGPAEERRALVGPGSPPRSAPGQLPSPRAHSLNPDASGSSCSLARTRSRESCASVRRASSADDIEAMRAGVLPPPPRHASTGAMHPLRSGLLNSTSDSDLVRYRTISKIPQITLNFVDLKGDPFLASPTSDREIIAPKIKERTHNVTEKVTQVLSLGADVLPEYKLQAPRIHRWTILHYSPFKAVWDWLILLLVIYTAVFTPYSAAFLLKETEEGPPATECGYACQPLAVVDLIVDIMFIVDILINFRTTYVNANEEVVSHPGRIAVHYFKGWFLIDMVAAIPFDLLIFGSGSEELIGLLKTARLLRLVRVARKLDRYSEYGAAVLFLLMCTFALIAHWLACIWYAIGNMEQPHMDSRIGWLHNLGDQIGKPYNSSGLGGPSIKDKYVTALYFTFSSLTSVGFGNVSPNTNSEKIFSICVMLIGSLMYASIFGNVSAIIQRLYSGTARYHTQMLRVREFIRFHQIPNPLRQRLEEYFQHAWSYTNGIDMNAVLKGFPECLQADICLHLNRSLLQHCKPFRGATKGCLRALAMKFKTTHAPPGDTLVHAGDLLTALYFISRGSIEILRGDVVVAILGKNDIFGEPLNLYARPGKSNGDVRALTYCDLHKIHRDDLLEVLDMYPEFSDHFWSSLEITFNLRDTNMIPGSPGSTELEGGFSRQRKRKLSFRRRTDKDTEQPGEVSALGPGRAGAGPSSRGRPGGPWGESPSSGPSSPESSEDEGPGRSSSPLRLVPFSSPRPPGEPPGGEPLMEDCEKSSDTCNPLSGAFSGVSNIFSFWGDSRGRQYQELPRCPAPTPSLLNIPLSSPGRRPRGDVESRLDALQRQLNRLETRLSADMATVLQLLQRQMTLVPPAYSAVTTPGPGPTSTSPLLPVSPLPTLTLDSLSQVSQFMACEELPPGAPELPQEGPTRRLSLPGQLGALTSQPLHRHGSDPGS
Sequence of Cytochrome P450 3A4 (Homo sapiens) (P08684 whole entry, looked up): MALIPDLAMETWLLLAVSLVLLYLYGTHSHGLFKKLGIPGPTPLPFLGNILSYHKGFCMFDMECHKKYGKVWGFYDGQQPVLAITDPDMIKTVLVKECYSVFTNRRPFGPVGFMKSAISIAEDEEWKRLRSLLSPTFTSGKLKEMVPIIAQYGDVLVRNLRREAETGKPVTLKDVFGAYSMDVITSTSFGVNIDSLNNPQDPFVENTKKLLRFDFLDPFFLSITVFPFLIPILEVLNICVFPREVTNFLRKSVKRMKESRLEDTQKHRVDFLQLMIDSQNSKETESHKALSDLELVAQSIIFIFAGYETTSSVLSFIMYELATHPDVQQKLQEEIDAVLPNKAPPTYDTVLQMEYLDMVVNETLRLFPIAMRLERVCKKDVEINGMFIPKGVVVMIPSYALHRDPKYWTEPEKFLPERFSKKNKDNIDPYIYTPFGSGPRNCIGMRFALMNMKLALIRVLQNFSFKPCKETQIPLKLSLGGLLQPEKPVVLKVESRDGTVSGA
Sequence of Cytochrome P450 2C9 (Homo sapiens) (P11712 whole entry, looked up): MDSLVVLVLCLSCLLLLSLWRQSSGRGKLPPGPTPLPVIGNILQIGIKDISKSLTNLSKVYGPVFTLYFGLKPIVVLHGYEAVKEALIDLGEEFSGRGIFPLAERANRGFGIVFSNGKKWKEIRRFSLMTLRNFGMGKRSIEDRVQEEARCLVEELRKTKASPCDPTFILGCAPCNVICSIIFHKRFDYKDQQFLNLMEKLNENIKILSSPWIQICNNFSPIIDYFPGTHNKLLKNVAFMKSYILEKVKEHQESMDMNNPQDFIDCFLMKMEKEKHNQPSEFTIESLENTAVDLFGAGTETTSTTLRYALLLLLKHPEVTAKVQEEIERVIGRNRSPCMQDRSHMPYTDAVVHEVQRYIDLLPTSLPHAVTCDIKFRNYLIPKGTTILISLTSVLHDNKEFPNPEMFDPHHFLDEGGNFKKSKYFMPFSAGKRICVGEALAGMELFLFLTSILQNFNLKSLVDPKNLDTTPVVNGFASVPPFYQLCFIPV
Sequence of Cytochrome P450 2C19 (Homo sapiens) (P33261 whole entry, looked up): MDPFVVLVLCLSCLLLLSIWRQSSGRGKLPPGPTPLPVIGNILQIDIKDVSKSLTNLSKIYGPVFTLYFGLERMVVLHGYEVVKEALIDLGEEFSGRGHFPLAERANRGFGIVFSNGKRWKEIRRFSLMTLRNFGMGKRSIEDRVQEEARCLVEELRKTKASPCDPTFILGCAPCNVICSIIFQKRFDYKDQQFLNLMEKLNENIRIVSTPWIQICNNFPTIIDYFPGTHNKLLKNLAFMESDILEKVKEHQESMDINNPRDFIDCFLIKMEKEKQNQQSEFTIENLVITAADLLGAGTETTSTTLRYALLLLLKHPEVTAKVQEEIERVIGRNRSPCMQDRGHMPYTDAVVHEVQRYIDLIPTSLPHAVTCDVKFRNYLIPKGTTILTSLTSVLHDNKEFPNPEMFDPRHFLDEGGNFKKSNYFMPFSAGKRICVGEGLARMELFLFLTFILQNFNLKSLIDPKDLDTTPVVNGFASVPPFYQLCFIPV
Sequence of Cytochrome P450 1A2 (Homo sapiens) (P05177 whole entry, looked up): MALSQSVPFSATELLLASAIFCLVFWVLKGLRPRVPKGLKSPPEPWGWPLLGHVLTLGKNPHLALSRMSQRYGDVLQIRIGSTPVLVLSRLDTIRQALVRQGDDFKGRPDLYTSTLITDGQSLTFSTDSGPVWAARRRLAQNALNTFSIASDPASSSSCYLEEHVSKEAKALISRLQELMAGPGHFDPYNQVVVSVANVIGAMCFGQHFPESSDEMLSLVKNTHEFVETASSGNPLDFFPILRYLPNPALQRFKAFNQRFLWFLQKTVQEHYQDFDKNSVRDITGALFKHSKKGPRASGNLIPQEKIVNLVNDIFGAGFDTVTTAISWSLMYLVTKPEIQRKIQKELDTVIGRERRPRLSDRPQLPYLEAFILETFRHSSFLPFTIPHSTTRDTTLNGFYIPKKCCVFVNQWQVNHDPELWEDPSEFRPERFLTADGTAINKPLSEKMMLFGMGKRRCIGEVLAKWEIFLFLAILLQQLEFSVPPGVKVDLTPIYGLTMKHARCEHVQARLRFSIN
Sequence of Acetylcholinesterase (Homo sapiens) (P22303 whole entry, looked up): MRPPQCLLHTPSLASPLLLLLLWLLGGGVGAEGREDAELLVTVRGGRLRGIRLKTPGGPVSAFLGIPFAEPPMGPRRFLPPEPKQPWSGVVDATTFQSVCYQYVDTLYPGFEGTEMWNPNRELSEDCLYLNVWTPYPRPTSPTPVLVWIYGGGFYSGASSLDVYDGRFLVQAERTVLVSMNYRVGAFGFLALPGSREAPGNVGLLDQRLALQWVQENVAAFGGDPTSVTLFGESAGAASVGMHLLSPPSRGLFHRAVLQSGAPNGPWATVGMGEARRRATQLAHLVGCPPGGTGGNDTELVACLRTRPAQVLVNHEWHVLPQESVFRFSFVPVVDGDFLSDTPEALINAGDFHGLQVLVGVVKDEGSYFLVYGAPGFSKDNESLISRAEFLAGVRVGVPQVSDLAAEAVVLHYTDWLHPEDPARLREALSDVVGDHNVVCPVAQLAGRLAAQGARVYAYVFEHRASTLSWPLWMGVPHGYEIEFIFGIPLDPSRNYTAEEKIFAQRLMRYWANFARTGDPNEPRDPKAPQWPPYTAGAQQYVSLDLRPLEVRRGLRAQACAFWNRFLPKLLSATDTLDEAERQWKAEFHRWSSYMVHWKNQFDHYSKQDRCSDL

On to `N#CCNCC#N`, for which the Potency result in assay [1], in assay [2], in assay [3], in assay [4] and in assay [5] was “inactive” in each case.
Take `O=C(Nc1ccccc1)N(Cc1ccc(Cl)cc1)C1CCCC1`: the Potency entry in assay [1] and in assay [2] was “inactive” in each case. The Potency in assay [3] was 7.1 µM (active); in assay [4], 15.9 µM (active); in assay [6], 15.9 µM (active); in assay [7] it was 38.9 µM (active); in assay [5], 11.2 µM (active).
With `CCN(CC)CCOC(=O)C(C)(c1ccccc1)c1ccccc1`, the Potency result in assay [1], in assay [2] and in assay [6] was “inactive” each time. Further, the Potency in assay [3] is 3.89 µM (active); in assay [4], 12.3 µM (active); in assay [7], 10.7 µM (active).
As for `CCCSC(=O)Cl`, the Potency entry in assay [1], in assay [2], in assay [3], in assay [4], in assay [7] and in assay [5] was “inactive” throughout.
In the case of `O=S(=O)(O)C(F)(F)C(F)(F)C(F)(F)C(F)(F)C(F)(F)C(F)(F)F`, the Potency result in assay [1], in assay [2], in assay [6], in assay [7] and in assay [5] was “inactive” each time. The Potency is 79.6 µM (active) in assay [3] and 1.12 µM (active) in assay [4].
Take `CC(=O)CCc1ccc2c(c1)OCO2`: the Potency entry in assay [1], in assay [2] and in assay [7] was “inactive” throughout. The Potency in assay [3] is 35.6 µM (active); in assay [4] it was 31.7 µM (active); in assay [6] it was 0.633 µM (active); in assay [5], 22.4 µM (active).
Turning to `COc1cc2c(cc1OC)[C@@]13CCN4CC5=CCO[C@H]6CC(=O)N2[C@H]1[C@H]6[C@H]5C[C@H]43`, the Potency entry in assay [1], in assay [2], in assay [3] and in assay [4] was “inactive” in each case.
On to `O=NN1CCCCC1`, for which the Potency result in assay [1], in assay [2], in assay [6] and in assay [7] was “inactive” throughout. In assay [3], the Potency is 35.4 µM (active).
For `CC(C)CC#N`, the Potency entry in assay [1], in assay [2], in assay [6], in assay [7] and in assay [5] was “inactive” throughout. The Potency in assay [3] is 32.5 µM (active).
As for `Cc1ncsc1CCCl`, the Potency result in assay [1], in assay [2], in assay [3], in assay [4], in assay [6] and in assay [7] was “inactive” in each case. In assay [5], the Potency result is “inactive”.
In the case of `Oc1c(Cl)cccc1Cl`, the Potency result in assay [1], in assay [2], in assay [3], in assay [4] and in assay [5] was “inactive” each time.
Take `CCCSP(=S)(OCC)Oc1ccc(Cl)cc1Cl` (stereo not drawn): the Potency entry in assay [1], in assay [2] and in assay [7] was “inactive” in each case. Besides, the Potency is 2.24 µM (active) in assay [3], 2 µM (active) in assay [4], 11.2 µM (active) in assay [6] and 2.83 µM (active) in assay [5].
`Cc1cc(C)c(C(=O)P(=O)(C(=O)c2c(C)cc(C)cc2C)c2ccccc2)c(C)c1`: the Potency result in assay [1], in assay [2] and in assay [7] was “inactive” throughout. The Potency in assay [3] was 35.6 µM (active); in assay [4] it was 35.6 µM (active); in assay [5] it was 25.2 µM (active).
On to `O=CNC(N1CCN(C(NC=O)C(Cl)(Cl)Cl)CC1)C(Cl)(Cl)Cl` (stereo not drawn), for which the Potency result in assay [1], in assay [2], in assay [6] and in assay [7] was “inactive” each time. Besides, the values for the Potency in assay [3], in assay [4] and in assay [5] were 7.96 µM (active), 35.6 µM (active) and 7.96 µM (active), respectively.
On to `CCN(CC)C(C)C(=O)c1ccccc1` (stereo not drawn), for which the Potency entry in assay [1], in assay [2], in assay [3], in assay [4], in assay [6] and in assay [7] was “inactive” throughout. Besides, the Potency entry in assay [5] was “inactive”.
On to `CCCSC(=O)N(CCC)CCC`, for which the Potency entry in assay [1], in assay [2], in assay [3], in assay [4], in assay [6] and in assay [7] was “inactive” in each case. The Potency result in assay [5] is “inactive”.
As for `N#CC(CCc1ccc(Cl)cc1)(Cn1cncn1)c1ccccc1` (stereo not drawn), the Potency entry in assay [1] and in assay [2] was “inactive” each time. The Potency was 0.2 µM (active) in assay [3], 2.24 µM (active) in assay [4], 31.7 µM (active) in assay [6] and 0.0633 µM (active) in assay [5].
On to `CCCCC(=O)Cl`, for which the Potency entry in assay [1], in assay [2], in assay [3], in assay [4] and in assay [5] was “inactive” in each case.
Regarding `COP(=S)(OC)Oc1ccc(S(N)(=O)=O)cc1`, the Potency result in assay [1], in assay [2] and in assay [7] was “inactive” in each case. Also, the Potency in assay [3] was 1.38 µM (active); in assay [4], 3.47 µM (active).
Take `O=[N+]([O-])c1cccc2c([N+](=O)[O-])cccc12`: the Potency entry in assay [1] and in assay [2] was “inactive” throughout. Besides, the Potency in assay [3] was 22.6 µM (active); in assay [4], 40.1 µM (active); in assay [6], 1.01 µM (active); in assay [7], 24.7 µM (active); in assay [5], 31.9 µM (active).
For `CNC(=O)Oc1ccc(N(C)C)c(C)c1`, the values for the Potency in assay [1] and in assay [2] were 2.24 µM (active) and 39.9 µM (active), respectively. The Potency result in assay [3], in assay [4], in assay [7] and in assay [5] was “inactive” throughout.

The record behind these values is PubChem BioAssay (Tox21).
